# Experimental data reported in publication PMC5540273 (PLoS ONE, 2017).
# Key:
# p38-delta = conditions: concentration: 1 μM, replicates: in singlicate; n = 1
# p38-gamma = tested on: T1, p38-gamma; conditions: concentration: 1 μM, replicates: in singlicate; n = 1
# T1 construct: gene MAPK12
# 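Note: KINOMEscan kinase panel screen.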
structure (smiles),measurement,setting,value
CCC(=O)c1c(-c2ccccc2)c2cc(Cl)ccc2c(=O)n1Cc1cc(S(C)(=O)=O)n(CC(F)F)n1,%Inh,p38-delta,19%
same,%Inh,p38-gamma,0%
COc1cc(OC)cc(-c2cc3cnc(N)nc3nc2NC(=O)NC(C)(C)C)c1,%Inh,p38-delta,0%
same,%Inh,p38-gamma,9%
FC(F)(F)c1ccc(-c2ncn(CCCN3CCOCC3)c2-c2ccncc2)cc1 [SB-217780],%Inh,p38-delta,42%
same,%Inh,p38-gamma,2%
CCC(=O)c1c(-c2ccccc2)c2cc(Cl)ccc2c(=O)n1Cc1cc(S(C)(=O)=O)n(CCC(C)(C)O)n1,%Inh,p38-delta,32%
same,%Inh,p38-gamma,26%
Cc1nnc(-c2ccc3ncn(-c4ccc(S(C)=O)cc4)c3c2)o1 (stereo not shown),%Inh,p38-delta,1%
same,%Inh,p38-gamma,0%
CCC(=O)c1c(-c2ccccc2)c2cc(Cl)ccc2c(=O)n1Cc1cc(C(=O)NC2CC2)n(C)n1,%Inh,p38-delta,35%
same,%Inh,p38-gamma,9%
Nc1n[nH]c2nnc(-c3ccccc3)c(-c3ccccc3)c12 [GW554060],%Inh,p38-delta,27%
same,%Inh,p38-gamma,0%
COc1ccc(CNC(=O)NC2CCN(c3ccnc(Nc4ccc(F)cc4)n3)C2)cc1 (stereo not shown) [GSK1379706],%Inh,p38-delta,38%
same,%Inh,p38-gamma,4%
Cc1cc(Nc2nc(-c3cccc(C)n3)nc3ccccc23)ccn1 [GW872411],%Inh,p38-delta,0%
same,%Inh,p38-gamma,0%
Cc1cccc(-c2cc(-c3c[nH]nc3-c3ccccn3)ccn2)c1 [GW679395],%Inh,p38-delta,44%
same,%Inh,p38-gamma,12%
CCCC(=O)Nc1n[nH]c2ncc(-c3cccc4ccccc34)cc12 [SB-642057],%Inh,p38-delta,26%
same,%Inh,p38-gamma,39%
Nc1ncnc2c1ncn2-c1ccc(Cl)cc1 [AH2635],%Inh,p38-delta,32%
same,%Inh,p38-gamma,0%
Cn1c(=O)c(F)c(Nc2ccc(I)cc2F)c2c(=O)n(OC[C@H](O)CO)cnc21,%Inh,p38-delta,0%
same,%Inh,p38-gamma,39%
COc1cc2ncn(-c3cc(OCc4ccncc4Br)c(C(N)=O)s3)c2cc1OC [GW854278],%Inh,p38-delta,30%
same,%Inh,p38-gamma,10%
OCCCNc1nccc(-c2c(-c3cccc(C(F)(F)F)c3)nn3cc(C(F)(F)F)ccc23)n1 [GW630813],%Inh,p38-delta,20%
same,%Inh,p38-gamma,0%
Cc1c(Cn2c(C)nn3c(=O)cc(N4CCO[C@H](C)C4)nc23)cccc1C(F)(F)F [GSK2373690],%Inh,p38-delta,41%
same,%Inh,p38-gamma,0%
O=C1NC(=O)C(c2ccccc2)=C1Nc1cccc(O)c1 [SB-390534],%Inh,p38-delta,0%
same,%Inh,p38-gamma,15%
O=C(Nc1ccc2c(c1)OCO2)NC1CCN(c2ccnc(NCc3ccc(F)cc3)n2)CC1 [GSK1379859],%Inh,p38-delta,28%
same,%Inh,p38-gamma,0%
COc1ccc(-c2cc3c(C)nc(N)nc3n([C@H]3CC[C@H](O)CC3)c2=O)cn1,%Inh,p38-delta,0%
same,%Inh,p38-gamma,100%
COC(=O)c1c(-c2ccccc2)c2cc(Br)ccc2c(=O)n1Cc1ccc(NC(=O)CCC(=O)O)cc1,%Inh,p38-delta,28%
same,%Inh,p38-gamma,21%
Fc1cccc(CSc2nnc(-c3ccc4c(c3)CCO4)o2)c1,%Inh,p38-delta,28%
same,%Inh,p38-gamma,21%
Nc1ncnc2c1ncn2-c1cccc(F)c1 [SKF-97560],%Inh,p38-delta,0%
same,%Inh,p38-gamma,48%
CCC(=O)c1c(-c2ccccc2)c2cc(Cl)ccc2c(=O)n1Cc1cc(S(C)(=O)=O)n(CC(N)=O)n1,%Inh,p38-delta,16%
same,%Inh,p38-gamma,7%
Cc1ccc(Oc2ccc(Nc3ncnc4cc[nH]c34)cc2C)cn1,%Inh,p38-delta,30%
same,%Inh,p38-gamma,35%
Cc1nc(N(C)[C@H]2CN(C(=O)CC#N)CC[C@H]2C)c2cc[nH]c2n1,%Inh,p38-delta,0%
same,%Inh,p38-gamma,11%
COc1cc(Nc2nccc(N3CCC(NC(=O)C(C)c4ccc(Cl)cc4)C3)n2)cc(OC)c1OC (stereo not shown) [GSK1379757],%Inh,p38-delta,43%
same,%Inh,p38-gamma,1%
COc1ccc(-c2cc3c(C)nc(N)nc3n([C@H]3CC[C@H](OCCO)CC3)c2=O)cn1,%Inh,p38-delta,13%
same,%Inh,p38-gamma,0%
Cl.c1ccc(Cn2cnc3cc(Nc4ncnc5ccccc45)ccc32)cc1 [GW272142],%Inh,p38-delta,39%
same,%Inh,p38-gamma,0%
CCS(=O)c1ccc(-c2coc3ccc(-c4nnc(C)o4)cc23)cc1 (stereo not shown),%Inh,p38-delta,11%
same,%Inh,p38-gamma,0%
O=C(Nc1n[nH]c2nc(-c3ccccc3)c(Cl)cc12)C1CC1 [SB-734909],%Inh,p38-delta,10%
same,%Inh,p38-gamma,27%
CCn1c(-c2ccoc2)nc2cnccc21 [SB-733887],%Inh,p38-delta,25%
same,%Inh,p38-gamma,12%
COc1ccc(-n2cnc3c(N)ncnc32)cc1 [SKF-97236],%Inh,p38-delta,0%
same,%Inh,p38-gamma,12%
